Hits are enriched below; roughly 2.4% of the tested compounds scored in any of these assays.
TLR9-MyD88 inh = blocks human TLR9 binding to MyD88; actives 0.21% (n = 340,000); AID 504734; CHO BLA complementation TLR9-MyD88, CCF4 FRET ratio; Q9NR96+Q99836; inhibition, % at 4.98 µM;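 active = inhibition above the mean over all tested compounds plus 3 SD, cut at about 21% in these data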;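 also: 0% = DMSO only wells and 100% = clavulanate BLA inhibitor control wells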
NOD2-RIPK2 inh = blocks binding of human NOD2 to RIPK2. O43353. CHO BLA complementation NOD2-RIPK2, CCF4 ratio. inhibition, % at 4.98 µM. actives 0.38% (n = 360,000); in the data active = inhibition above about 21%;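 also: 0% = vehicle only and 100% = reference blocker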
HSF1 activator = increases HSF-1 driven luciferase reporter signal; NIH3T3-HGL HSF-1 luciferase reporter, MG132, 8 h; 100% = twice DMSO control signal; activation, % at 9 µM; actives 1.7% (n = 300,000);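 active = mean replicate activation of at least 50% with a set share of replicates each reaching 50%; inconclusive = only one of those two conditions met; inactive = mean below 50% and too few replicates reaching it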;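 also: 0% = median of the neutral control wells and 100% = twice that signal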
TLR4-MyD88 BLA = blocks binding of human TLR4 to MyD88 | HeLa CL3-4 TLR4/MyD88 BLA complementation, FRET ratio | inhibition, % at 8.4 µM | actives 0.18% (n = 200,000); in the data active = inhibition above about 25%;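 also: 0% = vehicle and 100% = reference inhibitor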
HSF1 inhib = HSF1 inhibition. actives 0.77% (n = 300,000). NIH3T3-HGL HSE-luciferase, MG132-induced, luminescence 8 h; active compounds read low. activity change, negative = inhibition, % at 7.5 µM (by protocol);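 active = more than half of replicate wells show activity change below -50%, luminescence cut by over half; inconclusive = some wells, but at most half, below -50%; inactive = no replicate well below -50%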;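 also: luciferase reports HSF-1 transcriptional activity via heat shock element; 0% = median of DMSO wells and -100% = zero luminescence signal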
NOD2 RIPK2 conf = confirmation of human NOD2-RIPK2 interaction inhibitors. shares compounds with NOD2-RIPK2 inh. actives 70% (n = 1,200). CHO cells, NOD2-RIPK2 BLA complementation, CCF4 FRET. inhibition, % at 4.98 µM;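 active = mean inhibition across replicates above a set limit taken from the earlier primary screen, cut at about 21% in these data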;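 also: 0% = DMSO-only wells and the high end = clavulanate BLA-blocked wells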
BLA counter = NOD2-RIPK2 counterscreen BLA reporter activity | shares compounds with NOD2-RIPK2 inh | CHO BLA reporter, CCF4 FRET ratio | inhibition, % at 4.98 µM | actives 57% (n = 1,200) | AID 624371;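 active = mean inhibition above the low-control mean inhibition plus three low-control SD, cut at about 11% in these data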;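 also: 0% = DMSO only wells and 100% = clavulanate high control wells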
An asterisk follows results filed as active; ? = inconclusive; nt = no result given.

SMILES	TLR9-MyD88 inh	NOD2-RIPK2 inh	HSF1 activator	TLR4-MyD88 BLA	HSF1 inhib	NOD2 RIPK2 conf	BLA counter
COc1ccc(NS(=O)(=O)c2ccc(N3CCCCC3)c(N)c2)cc1	-5	-4	nt	nt	nt	nt	nt
OCC1OC(c2ccc(OCc3ccccc3)cc2OCc2ccccc2)C(O)C1O (centres undefined)	2	6	nt	nt	nt	nt	nt
Cn1c(=O)c(NCCO)c2c3c(cccc31)C(=O)c1ccccc1-2	3	6	9	2	-2	nt	nt
COc1ccc(-c2cc(C(=O)NC3CCCCC3)no2)cc1OC	-20	58*	-4	nt	-9	6	2
CC(C)c1ccc(CCNC(=O)CCNS(=O)(=O)c2ccc(Br)cc2)cc1	-2	-10	nt	nt	nt	nt	nt
Nc1cccc(N2C(=O)c3cccc4c(N)ccc(c34)C2=O)c1	7	5	-2	nt	-1	nt	nt
Cc1ccc(OC2CCN(C(=O)[C@H]3O[C@@H](n4cnc5c(N)ncnc54)[C@H](O)[C@@H]3O)CC2)cc1	nt	1	nt	nt	nt	nt	nt
COc1ccc2[nH]cc(/C=C/C(=O)c3ccccc3)c2c1	12	27*	113*	nt	63	21*	32*
COc1ccc2c(c1OC)c(=O)n1c3ccc(OC(C)C(=O)NCCCN4CCOCC4)cc3c3ccnc2c31 (centres undefined)	2	21*	10	nt	2	-26	-3
CCCc1nnc(NC(=O)c2nc(S(=O)(=O)Cc3ccc(C)cc3)ncc2Cl)s1	10	32*	-82	nt	-80*	30*	18*
O=[N+]([O-])c1cccnc1NCCc1ccccc1	2	-5	45	-19	27	nt	nt
N#Cc1ccccc1Cn1cc(/C=C/[N+](=O)[O-])c2ccccc21	7	42*	27	-5	14	70*	9
O=C(Nc1cnccn1)c1csc2ccccc12	-1	33*	nt	-3	nt	-4	-3
O=[N+]([O-])c1ccccc1N/N=C\c1ccccc1Cl	-3	-14	36	-13	28	nt	nt
COc1ccccc1CNCc1cc(OC)c(OC)cc1OC	-2	3	-6	8	-13	nt	nt
O=S(=O)(Cc1cc(-c2ccccc2)no1)c1ccccc1	-2	-9	13	-6	12	nt	nt
N#Cc1ccc2sn(-c3ccccc3)c(=O)c2c1	10	25*	nt	nt	nt	50*	12*
Cn1cc(/C=C/C(=O)c2ccccc2)c2ccccc21	10	25*	62*	nt	23	25*	28*
COc1c(O)c(=O)n2c3ccccc3c3ccnc1c32	18	26*	13	nt	-1	21	18*
O=C(COC(=O)C1=COCCO1)Nc1ccc([N+](=O)[O-])cc1C(F)(F)F	4	-6	nt	nt	nt	nt	nt
COc1ccccc1NC(=O)N(Cc1ccco1)Cc1cc2cc(C)cc(C)c2[nH]c1=O	2	-1	15	-9	9	nt	nt
O=C(CN(C(=O)c1csnn1)c1ccc(F)c(Cl)c1)NCc1ccccc1	-7	8	-10	nt	2	nt	nt
CC[C@H]1CN2CCc3cc(OC)c(OC)cc3C2C[C@@H]1C[C@H]1NCCc2cc(OC)c(OC)cc21 (some centres undefined)	3	23*	nt	nt	nt	27*	-8
O=C(CSc1nnc(-c2cccs2)o1)N1CCc2ccccc21	0	-12	23	-11	6	nt	nt
O=C1OCCN1C(=O)[C@H]1[C@H](c2ccccc2)C(c2cccc(Cl)c2)=NN1c1ccccc1	-14	27*	nt	nt	nt	14	38*
SMILES	TLR9-MyD88 inh	NOD2-RIPK2 inh	HSF1 activator	TLR4-MyD88 BLA	HSF1 inhib	NOD2 RIPK2 conf	BLA counter
CC[C@]12c3[nH]c4cc(-c5ccco5)ccc4c3CCN1C(=O)[C@@H](CC(=O)NC(C)(C)C)C[C@@H]2C(=O)N1CCN(C(=O)c2ccco2)CC1	-9	-4	nt	nt	nt	nt	nt
COc1ccccc1N1CCN(Cc2cc(=O)oc3ccccc23)CC1	nt	-3	nt	nt	nt	nt	nt
Cc1ccc(C2C=C(c3ccccc3)Nc3nc(N4C(=O)CCC4=O)nn32)cc1 (centres undefined)	nt	45*	nt	23	nt	33*	35*
COc1ccc2c(c1)sc1nc(-c3ccccc3)cn12	-8	40*	-72	-5	-68*	9	-1
Cc1cc(S(=O)(=O)Nc2noc3ccccc23)ccc1F	-4	-2	-10	nt	-1	nt	nt
O=C(CCCN1C(=O)/C(=C\c2cccs2)SC1=S)Nc1cccc(C(=O)O)c1	3	24*	10	2	-6	5	-4
CC(=O)Nc1ccc(NC(=O)c2ccc(NS(=O)(=O)c3cc(C(C)(C)C)ccc3C)cc2)cc1	5	39*	18	10	6	-34	-8
O=C(Cc1cccc(NC(=O)C2CCCN(C(=O)C3CC3)C2)c1)Nc1cccc(C(=O)N2CCOCC2)c1 (centres undefined)	-13	-8	nt	nt	nt	nt	nt
CCN(CC(=O)NCc1cccs1)C(=O)c1ccc(NS(=O)(=O)c2ccc(C(C)=O)cc2)cc1	7	5	-6	nt	-3	nt	nt
COc1cccc(N2C(=O)CC(N3CCN(c4ccc([N+](=O)[O-])cc4)CC3)C2=O)c1 (centres undefined)	-3	1	-1	nt	1	nt	nt
COC(=O)c1ccc2c(c1)C(C)(C)C(/C=C/c1ccc(OC)c(OC)c1OC)=[N+]2C	2	26*	-14	15	-13	88*	6
COc1ccc2c3c(cccc13)C(=O)CC2	0	27*	24	nt	5	2	5
CC1CCc2c(sc3[nH]c(=S)n(C)c(=O)c23)C1 (centres undefined)	4	-1	-3	nt	0	nt	nt
CC(=O)Nc1cccc(-c2ccnc3c2CC(C)(C(=O)NCc2ccncc2)O3)c1 (centres undefined)	nt	21*	nt	nt	nt	4	-1
O=c1ccc2ccccc2c2ccccc12	nt	43*	nt	nt	nt	41*	-3
COCCN(CCOC)Cc1c(O)ccc2c1O/C(=C\c1ccco1)C2=O	12	23*	-5	nt	-4	43*	46*
O=C(Cc1csc(Nc2nc(=S)[nH]c3ccccc23)n1)NCCCN1CCN(c2ccccc2F)CC1	20	47*	-6	6	8	46*	54*
O=C(NN=Cc1c(O)ccc2ccccc12)c1ccncc1	19	28*	nt	nt	nt	27*	21*
CCOc1ccccc1C=NNC(=O)C(=O)NN=Cc1ccccc1OCC	-5	24*	nt	nt	nt	-10	-9
CC(=O)c1ccc(/C=C/c2nc3ccccc3n2C)o1	nt	54*	66*	nt	25	68*	70*

Screening results as filed in PubChem BioAssay.
